Measured values from PMC4336329 (PLoS ONE, 2015).
The whole screen tested about 310,000 compounds, of which about 14,000 (4.5%) showed an effect of 50% or more. The effect is printed as a negative number. This excerpt belongs to a sample that is enriched for strong results.

Biological target: human ether-à-go-go-related gene (hERG) potassium channel (human, UniProt Q12809)
Experiment: primary screen, population patch clamp on CHO cells stably expressing hERG; higher = less effect of the substance
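Note: peak tail current of the secondary pulse compared with the same well before compound.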

human ether-à-go-go-related gene (hERG) potassium channel, sequence (Q12809 whole entry, looked up): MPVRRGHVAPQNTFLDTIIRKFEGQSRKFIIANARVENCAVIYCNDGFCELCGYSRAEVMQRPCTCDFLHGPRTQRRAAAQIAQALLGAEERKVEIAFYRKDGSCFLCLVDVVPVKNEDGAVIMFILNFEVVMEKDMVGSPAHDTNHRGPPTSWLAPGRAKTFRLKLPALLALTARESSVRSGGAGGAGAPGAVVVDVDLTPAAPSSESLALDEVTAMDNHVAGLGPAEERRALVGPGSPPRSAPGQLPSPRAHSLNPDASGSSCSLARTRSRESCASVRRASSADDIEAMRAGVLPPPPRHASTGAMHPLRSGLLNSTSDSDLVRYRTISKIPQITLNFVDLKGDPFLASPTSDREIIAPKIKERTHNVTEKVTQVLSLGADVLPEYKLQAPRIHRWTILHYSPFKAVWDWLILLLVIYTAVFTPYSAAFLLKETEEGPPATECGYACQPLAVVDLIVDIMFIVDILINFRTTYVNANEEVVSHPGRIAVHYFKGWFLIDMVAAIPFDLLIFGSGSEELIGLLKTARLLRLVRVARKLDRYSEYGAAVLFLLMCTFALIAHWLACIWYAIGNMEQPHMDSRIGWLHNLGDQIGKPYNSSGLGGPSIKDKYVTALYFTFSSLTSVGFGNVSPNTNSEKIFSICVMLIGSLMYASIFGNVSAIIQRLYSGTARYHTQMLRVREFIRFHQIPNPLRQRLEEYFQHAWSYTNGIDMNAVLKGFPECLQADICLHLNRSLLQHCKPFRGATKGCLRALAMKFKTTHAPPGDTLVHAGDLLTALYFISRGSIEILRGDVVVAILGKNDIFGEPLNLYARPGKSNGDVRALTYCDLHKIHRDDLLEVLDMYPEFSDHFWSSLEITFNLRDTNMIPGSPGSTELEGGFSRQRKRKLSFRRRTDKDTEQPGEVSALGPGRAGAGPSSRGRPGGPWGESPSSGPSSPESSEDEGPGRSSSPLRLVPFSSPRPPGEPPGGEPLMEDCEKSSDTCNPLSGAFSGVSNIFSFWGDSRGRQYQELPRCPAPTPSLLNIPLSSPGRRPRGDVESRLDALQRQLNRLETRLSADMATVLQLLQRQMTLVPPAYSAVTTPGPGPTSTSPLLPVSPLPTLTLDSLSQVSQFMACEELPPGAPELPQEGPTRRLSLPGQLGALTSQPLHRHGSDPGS

| SMILES | hERG current change (%, negative = inhibition) at 10uM [%] |
| --- | --- |
| Fc1ccc(CN2CCN(c3ncnc4scc(-c5ccc(F)cc5)c34)CC2)cc1 | 5.9 |
| O=C(N[C@@H]1CCC(=O)N(CC[C@H](Sc2ccccc2)c2ccccc2)CC1)OCc1ccccc1 | -24 |
| CSCC[C@H](NC(=O)N1CCn2c1nc1ccccc12)C(=O)NCc1ccco1 | -19.1 |
| Cc1ccc(S(=O)(=O)N2CCCCC2)cc1C(=O)N1CCN(CCO)CC1 | 3.41 |
| O=C(COc1ccc(F)cc1)Nc1nnc(-c2ccncc2)s1 | -6.52 |
| O=C(c1ccc(COc2ccc(F)cc2)o1)n1cccn1 | 4.97 |
| CCOc1ccc2oc(C(=O)O)c(C)c2c1 | 4.62 |
| O=C(Nc1ccc2c(c1)OCO2)N1CCN(C/C=C/c2ccccc2)CC1 | -15.4 |
| O=C(NC(CC(=O)N1CCN(c2ccccc2)CC1)c1ccccc1)c1ccccc1Cl (centres unmarked) | -46.8 |
| Br.CC(C)(C)c1cc(C2=CSC3=NCCN23)cc(C(C)(C)C)c1O | -76.2 |
| Cc1nnc(NC(=O)C2CCN(C(=O)c3ccco3)CC2)s1 | 13.4 |
| CN(C)CCNc1ccc(-c2nn(C)c(=O)c3ccccc23)cc1[N+](=O)[O-] | -1.47 |
| COc1cccc(CN(C)CC(=O)NCc2ccc(F)cc2)c1OC | 6.98 |
| COCCNC(=O)c1ccc(N2CC3CC(C2)c2cccc(=O)n2C3)c([N+](=O)[O-])c1 (centres unmarked) | 21.4 |
| O=C(Nc1ccc(Oc2ccccc2)nc1)C1CCN(Cc2ccco2)CC1 | -30.8 |
| COc1ccc(CCN(Cc2cc3cccc(C)c3[nH]c2=O)C(=O)NC2CCCCC2)cc1OC | -25 |
| CC(C)(C)OC(=O)N1CCC(c2c(C(=O)NC3CC3)cnn2-c2ccccc2)CC1 | -22.9 |
| COc1ccc(OCC(=O)N2CCN(C(=O)c3ccccc3)CC2)cc1 | -12.6 |
| O=C(CCN1C(=O)c2cccc3cccc(c23)C1=O)N1CCOCC1 | 19.9 |

| SMILES | hERG current change (%, negative = inhibition) at 10uM [%] |
| --- | --- |
| Cc1ccccc1-c1nc(CS(=O)CC(=O)NCCN2CCN(Cc3ccccc3)CC2)c(C)o1 (centres unmarked) | -58.7 |
| O=C(c1ccc(CS(=O)Cc2ccc(Cl)cc2)o1)N1CCN(c2ccccn2)CC1 (centres unmarked) | -61.2 |
| Cn1c(Nc2ccccc2)nc2ccccc21 | 1.74 |
| O=C(NNC(=O)c1ccc(-n2cncn2)c([N+](=O)[O-])c1)c1ccccc1 | 9.34 |
| O=C1c2ccccc2NC(c2ccc(O)cc2)N1Cc1ccco1 (centres unmarked) | -24.3 |
| CC1CCN(C2=NC(=O)/C(=C/c3cccc(O)c3)S2)CC1 | -18.5 |
| Cc1ccc(-c2nn(-c3ccccc3)cc2CO)o1 | -0.28 |
| COc1cc(C(C)=O)ccc1OCC(O)CN1CCN(c2ccccn2)CC1 (centres unmarked) | -9.62 |
| Cn1c(=O)n(C)c2cc([N+](=O)[O-])c(N3CCN(C(=O)c4cccc(Cl)c4)CC3)cc21 | -64.2 |
| O=C(Cn1nc(-c2ccccc2)ccc1=O)NCCN1CCN(Cc2ccccc2)CC1 | -19.1 |
| COc1cccc(CCNCc2ccc(SC)cc2)c1.O=C(O)C(=O)O | -67.7 |
| CCOC(=O)c1cc(-c2ccccc2)nc2c1c(C)nn2-c1ccccn1 | -6.42 |
| CCc1nc(SCC(=O)Nc2cc(OC)ccc2OC)c2c(C)c(C)sc2n1 | 3.63 |
| O=C1CCCCC/C1=N/Nc1ccc(OCc2ccccc2)cc1 | 17.3 |
| CCOc1cccc(OCCOCCN(C)C)c1.O=C(O)C(=O)O | 0.719 |
| CC(=O)N1CCN(c2ccccc2NC(=O)c2cc(Br)ccc2Cl)CC1 | -66.6 |
| COC(=O)CSc1nnc(-c2cccnc2)n1-c1cc(OC)cc(OC)c1 | -19.3 |
| CN(C)S(=O)(=O)c1cccc(COC(=O)CCNC(=O)c2ccc([N+](=O)[O-])cc2)c1 | -55.2 |
| Cc1ccc(Sc2nc3c(c(=O)[nH]c(=O)n3C)n2CCc2ccccc2)cc1 | 5.16 |

| SMILES | hERG current change (%, negative = inhibition) at 10uM [%] |
| --- | --- |
| CSc1ncccc1C(=O)Nc1cccc(S(=O)(=O)N2CCCCC2)c1 | -64.3 |
| CCCCN(C)C(=O)c1cn(CC)c2ccc(S(=O)(=O)N(C)C)cc2c1=O | 8.08 |
| CCn1c(CNC(=O)c2ccco2)nnc1SCC(=O)Nc1cc(C)c(C)cc1Br | -16.6 |
| c1csc(Cn2nnnc2CN2CCN(c3nc4ccccc4s3)CC2)c1 | -46 |
| COC(=O)c1ccccc1NC(=O)c1cccc(COc2ccccc2Cl)c1 | 10.6 |
| O=C(NCc1ccccc1)C1CCCN(S(=O)(=O)c2ccc(-n3cnnn3)cc2)C1 (centres unmarked) | 2.94 |
| O=C(CCCc1ccccc1)Nc1ccnn1C1CCN(Cc2ccccc2)CC1 | -77.3 |
| Cc1ccc(-n2cc(CN3CCN(c4ccccn4)CC3)c(-c3ccc(F)cc3)n2)cc1 | 11.2 |
| CCn1c2ccccc2c2cc(NC(=O)c3cccc([N+](=O)[O-])c3C)ccc21 | 7.76 |
| COCn1ccnc1C(O)(c1ccc(OC)cc1)c1ccc(OC)cc1 | 9.69 |
| Cc1cc(C)c(NC(=S)N(CCN2CCCCC2)Cc2ccco2)c(C)c1 | -37.9 |
| O=C(c1ccc(F)cc1)C1CCN(C(=O)c2ccncc2)CC1 | -22.4 |
| COc1ccc(CNC(=O)CN(Cc2ccco2)C(=O)CNS(=O)(=O)c2ccccc2)cc1 | -38.7 |
| Cc1ccc(C(=O)c2c3ccc(C(F)(F)F)cc3[n+]([O-])n2CCC[NH3+])cc1.O=C([O-])C(F)(F)F | -75 |
| O=C(CSc1nnnn1C1CCCC1)Nc1cccc(NC(=O)c2ccco2)c1 | -55.9 |
| O=[N+]([O-])c1ccc(N(c2ccccc2)c2ccccc2)cc1 | 4.46 |
| O=C(CN1C(=O)NC2(CCCCC2)C1=O)N1CCN(S(=O)(=O)c2ccc(F)cc2)CC1 | 4.02 |
| O=C(NNC(=O)C1[C@H]2CCCC[C@@H]12)Nc1cccc2ccccc12 (some centres unmarked) | -6.11 |
